Assay results taken from the supplement of paper PMC6555819.

Experiments:
Assay in all cases: PBM binding z-score (relative to random genomic background probes); higher = stronger binding; sequences stand for … in GC…GCGATTGACAGCGTAGAATGAAGG
[1] = test system: LXRa:RXRa (NR concentration 270 nM, RXRa partner concentration 90 nM)
Outline: (§1)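 Ligand-free nuclear receptor dimers were applied to custom Agilent 4×180K protein-binding microarrays whose double-stranded probes carried direct-repeat seeds, single-nucleotide variants, half-site ablations and random human genomic background sequences in 34-nt variable regions. Incubation lasted 1 h. Binding z-scores were computed against the random background probes from regression-normalized fluorescence.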

[2] = test system: LXRa homodimer (NR concentration 270 nM)
Outline: as §1

[3] = test system: LXRb homodimer (NR concentration 270 nM)
Outline: as §1

[4] = test system: PPARg:RXRa (NR concentration 180 nM, RXRa partner concentration 90 nM)
Outline: as §1

[5] = test system: PPARg:RXRa 270nM:90nM, anti-RXR (NR concentration 270 nM, RXRa partner concentration 90 nM)
Outline: as §1

[6] = test system: PPARg:RXRa 30nM:10nM, anti-RXR (NR concentration 30 nM, RXRa partner concentration 10 nM)
Outline: as §1

[7] = test system: PPARg:RXRa 90nM:30nM, anti-RXR (NR concentration 90 nM, RXRa partner concentration 30 nM)
Outline: as §1

[8] = test system: PPARg:RXRa DBDmut IVT, anti-RXR (DBD mutation: RXRa K156A/R161A, NR concentration 270 nM, RXRa partner concentration 90 nM)
Outline: as §1

[9] = test system: PPARg:RXRa IVT, anti-PPARg (NR concentration 270 nM, RXRa partner concentration 90 nM)
Outline: as §1

[10] = test system: PPARg DBDmut:RXRa IVT, anti-PPARg (DBD mutation: PPARg1 K132A/R137A, NR concentration 270 nM, RXRa partner concentration 90 nM)
Outline: as §1

[11] = test system: PPARg DBDmut IVT, anti-PPARg (DBD mutation: PPARg1 K132A/R137A, NR concentration 270 nM)
Outline: as §1

[12] = test system: PPARg homodimer (NR concentration 180 nM)
Outline: as §1

[13] = test system: PXR:RXRa (NR concentration 270 nM, RXRa partner concentration 90 nM)
Outline: as §1

[14] = test system: PXR homodimer (NR concentration 270 nM)
Outline: as §1

[15] = test system: RARa:RXR (NR concentration 270 nM, RXRa partner concentration 90 nM)
Outline: as §1

[16] = test system: RARa homodimer (NR concentration 270 nM)
Outline: as §1

[17] = test system: RARb:RXRa (NR concentration 270 nM, RXRa partner concentration 90 nM)
Outline: as §1

[18] = test system: RARb homodimer (NR concentration 270 nM)
Outline: as §1

[19] = test system: PPARa:RXRa (NR concentration 270 nM, RXRa partner concentration 90 nM)
Outline: as §1

| Sequence | PBM binding z-score [1] | PBM binding z-score [2] | PBM binding z-score [3] | PBM binding z-score [4] | PBM binding z-score [5] | PBM binding z-score [6] | PBM binding z-score [7] | PBM binding z-score [8] | PBM binding z-score [9] | PBM binding z-score [10] | PBM binding z-score [11] | PBM binding z-score [12] | PBM binding z-score [13] | PBM binding z-score [14] | PBM binding z-score [15] | PBM binding z-score [16] | PBM binding z-score [17] | PBM binding z-score [18] | PBM binding z-score [19] |
| --- | --- | --- | --- | --- | --- | --- | --- | --- | --- | --- | --- | --- | --- | --- | --- | --- | --- | --- | --- |
| CGTCAAAGATCAAGGTAACGTAACAGAAAGCAGC | -0.053 | -0.313 | -0.677 | 0.887 | 1.09 | 0.0515 | 0.332 | 0.519 | 0.642 | 0.647 | 0.471 | 0.374 | 0.00649 | -0.253 | 0.485 | 0.251 | 0.252 | -0.124 |  |
| TTACCAAGGTCAAGGTCGTTGATCCCTCTGTAGA | 5.51 | 3.05 | 1.11 | 6.32 | 6.38 | 3.44 | 5.46 | 3.67 | 5.09 | 1.64 | 0.631 | 4.12 | 5.31 | 2.27 | 5.57 | 1.71 |  | 4.86 | 5.9 |
| AGAATGAGGTCATACGTAGATCAGGGAAGAAAGT | 6 | 1.75 | 1.92 | 7.83 | 7.25 | 4.88 | 6.67 | 6.81 | 6.69 | 1.6 | 2.79 | 2.06 | 4.89 | 1.94 | 5.04 | 1.17 | 4.84 | 3.6 |  |
| GCTGCTAGGTCAACTGATGGCCAGCTAAAGCTCG | 2.54 | -0.17 | -0.174 | 2.45 | 3.01 | 0.617 | 2.13 | 4.28 | 4.14 | -0.855 | -0.449 | 1.12 | 1.1 | -0.837 | 1.88 | -0.722 | 4.23 | 3.32 |  |
| CGAACTAGGTCGTCCAGGACAGTGAATACATTGA | 0.121 | -0.214 | -0.486 | 2.47 | 1.89 | 0.4 | 1.39 | 5.71 | 4.97 | 0.213 | 0.237 | -0.545 | 0.256 | -0.263 | 0.281 | -0.365 | 1.14 | 0.392 |  |
| CATACAGGGTCGGCTAGGCCAGAGTAGGGACGGC | 0.0375 | -0.58 | -0.356 | 0.288 | -0.0886 | -0.643 | -0.513 | -0.787 | 0.00635 | -0.399 | -0.0958 | -0.0997 | -0.0911 | -0.146 | 0.408 | -0.15 | 1.13 | 0.799 |  |
| AGAATGAGGTCACCAAAGATCAGGGAAACGCTTG | 6.5 | 1.08 | 0.991 | 8.68 | 8.01 | 5.4 | 7.63 | 7.14 | 7.35 | 1.62 | 0.808 | 3.69 | 5.47 | 1.12 | 5.82 | 1.69 | 5.43 | 4.08 |  |
| CAAACTAGGTCAAGGTCTAAGTCGGTTTGTGCCA | 2.44 | 0.318 | 0.246 | 8.27 | 7.05 | 5.25 | 6.46 | 8.12 | 8.57 | 4.39 | 3.12 | 2 | 1.67 | 0.201 | 2.3 | 0.357 | 4.24 | 3.49 |  |
| TAGCCTAAGTCATGCGGGCCAGTATAGTGTCGGC | -0.396 | -0.595 | -1.13 | -0.117 | -0.602 | -0.673 | -0.77 | -0.333 | -0.138 | -0.862 | -1.37 | -0.139 | -0.538 | -0.831 | -0.11 | -1.14 | -0.165 | -0.506 |  |
| CGTCCAAGGTCAAGGTCAATGAAAGAGACTCGAA | 6 | 1.82 | 1.11 | 7.25 | 6.84 | 3.28 | 5.67 | 3.68 | 5.34 | 2.6 | 2.44 | 4.82 | 5.3 | 1.41 | 5.88 | 3.2 | 5.75 | 4.92 |  |
| ATCGAAAGGTCGACGCGGTGAGTATACACCGTTT | 3.4 | -0.127 | 0.391 | 2.07 | 2.54 | 0.887 | 1.8 | -0.0451 | 1.36 | 0.788 | 0.177 | 1.39 | 2.07 | -0.368 | 3 | 0.192 | 3.72 | 2.45 |  |
| CCTACTGGGCCTAAGGTCATTGATTCCAATGCTC | 2.93 | 2.32 | 0.209 | 7.98 | 8.17 | 7.15 | 8.08 | 1.25 | 3.86 | -0.629 | -0.793 | 2.07 | 3.7 | 1.98 | 3.54 | 0.174 | 3.15 | 3.54 |  |
| ATATGTAGGTTAGCTGGGGTCATTCACACTAGGC | 5.86 | 3.53 | 1.66 | 5.47 | 5.14 | 2.95 | 4.69 | 6.87 | 6.11 | 2.75 | 2.29 | 3.1 | 6.36 | 4.2 | 5.41 | 1.89 | 2.85 | 3.87 |  |
| TCTGCTAGGTCATCGATGGTCAGCTAATCTGCTA | 3.21 | -0.333 | -0.256 | 1.74 | 3.32 | 1.82 | 2.45 | 3.54 | 4.24 | 0.105 | -0.541 | 0.22 | 1.81 | -0.703 | 2.07 | -1.04 | 4.02 | 3.19 |  |
| AGTCAAAGTTTATCTAGGTAACGTAAGATATGCT | 0.263 | 0.141 | -0.331 | 2.44 | 2.51 | 0.904 | 1.95 | 2.68 | 4.84 | 1.23 | 1.54 | -0.0246 | 0.694 | 0.675 | 0.503 | 0.429 | 1.93 | 0.612 |  |
| CGTCAAAGTCCAAGGTAACGTAACAGAAAGCAGC | -0.0963 | 0.0661 | -0.271 | 0.688 | 0.296 | 0.129 | 0.303 | 0.295 | 0.33 | 0.185 | 0.896 | 0.652 | -0.079 | 0.233 | 0.165 | 0.428 | 1.52 | 0.655 |  |
